# ± gives the standard deviation of the averaged measurements. The full ranking holds about 33,000 sequences; the median of “E-score (dimensionless, -0.5 to 0.5)” is about -0.049, and the highest 2% start at about 0.37. The list comes from a sample in which the highest values are over-represented; it also holds similar and randomly drawn sequences.
# System: T1, PmTbr T-box DNA-binding domain (GST fusion)
# T1 sequence: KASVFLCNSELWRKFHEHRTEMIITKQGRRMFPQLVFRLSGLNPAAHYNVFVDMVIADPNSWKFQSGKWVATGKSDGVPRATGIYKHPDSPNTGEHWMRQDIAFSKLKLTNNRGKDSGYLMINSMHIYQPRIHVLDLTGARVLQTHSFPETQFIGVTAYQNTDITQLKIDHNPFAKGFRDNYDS
# Test: PBM E-score of 8-mer (E-score (dimensionless, -0.5 to 0.5)); Tbr is Tbrain of the sea star Patiria miniata (Pm) or the sea urchin Strongylocentrotus purpuratus (Sp); higher = stronger binding preference
# Conditions: the construct has about 5 more residues each side
# Method: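 Universal protein-binding microarray (Agilent AMADID 016060, 60-bp probes with a 35-bp variable region) incubated with 200 nM GST-fused Patiria miniata Tbr T-box DNA-binding domain (residues 272-466) in PBS pH 7.5. Scored for every ungapped 8-mer (given with its reverse complement) by the Universal PBM Analysis Suite as E-score (modified Wilcoxon-Mann-Whitney enrichment, range -0.5 to 0.5; >0.45 counts as bound) and Z-score of median probe intensity. Two replicate arrays (datasets 1 and 2).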
row,Sequence,PBM E-score of 8-mer
1,ATGACGAA,-0.065 ± 0.04
2,ATGAGGTG,0.382 ± 0.018
3,AAGAATCG,-0.0615 ± 0.066
4,AGATAGCT,-0.0197 ± 0.1
5,CATGACAA,0.204 ± 0.047
6,CACCCAAG,0.263 ± 0.023
7,AGGTGTAA,0.47639 ± 0.00041
8,GCTAACAC,0.43 ± 0.0048
9,GCCCACTA,-0.0431 ± 0.011
10,ACCATGGC,-0.0471 ± 0.08
11,CCACGTGC,0.149 ± 0.013
12,CCTGACAC,0.435 ± 0.0077
13,CACCTTGG,0.45511 ± 0.00014
14,AGACACCA,0.2603 ± 0.00061
15,ACACCTTG,0.481 ± 0.0055
16,GTCGCGAC,0.385 ± 0.0054
17,GATAGCAA,0.202 ± 0.052
18,GGTGAAAC,0.0805 ± 0.054
19,GGTCGACC,-0.253 ± 0.033
20,ATCACAGC,0.211 ± 0.024
21,ACACCCAA,0.368 ± 0.035
22,GGCATGAA,-0.0787 ± 0.006
23,GTAAGCAA,-0.113 ± 0.031

row,Sequence,PBM E-score of 8-mer
1,ATTGCAGC,-0.0944 ± 0.071
2,ACACATTC,0.387 ± 0.016
3,GGGTGCAA,0.31 ± 0.0046
4,AACGTGTA,0.156 ± 0.04
5,GGGTGGCA,0.322 ± 0.024
6,CGGATGCC,-0.239 ± 0.09
7,ACACAGTG,0.229 ± 0.005
8,AGTCGCAA,0.147 ± 0.026
9,CTTGGGGA,-0.196 ± 0.039
10,CCACTTCC,0.0762 ± 0.022
11,CAAGCTCC,-0.181 ± 0.059
12,GCACCCCC,0.226 ± 0.047
13,CTAGATTC,0.139 ± 0.039
14,ATTGCCTA,-0.134 ± 0.077
15,CCTTGAGC,-0.11 ± 0.019
16,GCACTAGC,0.0942 ± 0.018
17,AGAACGAG,-0.0902 ± 0.0033
18,GACACCAA,0.345 ± 0.0047
19,ACACCCTA,0.383 ± 0.018
20,GTTGATCA,0.0616 ± 0.0014
21,GCTGTGAC,0.208 ± 0.037
22,AGGTGATA,0.468 ± 0.0054
23,GCTGGTTA,-0.0863 ± 0.064

row,Sequence,PBM E-score of 8-mer
1,AGACAGAG,-0.139 ± 0.052
2,GCGAGAAC,0.375 ± 0.01
3,ACTTGCGG,-0.0023 ± 0.035
4,ACGAATTG,0.0628 ± 0.039
5,GGCCTGAC,-0.103 ± 0.02
6,AAGGGTGG,0.1889 ± 0.001
7,AGTGACGA,0.358 ± 0.016
8,AGGTGGCC,0.0319 ± 0.077
9,CCCACTTC,0.1799 ± 0.00066
10,GGTGCTCA,-0.112 ± 0.025
11,CTATCACC,0.431 ± 0.0063
12,AGTTCGCG,0.221 ± 0.038
13,AACACTTG,0.408 ± 0.0044
14,CTAGGATC,-0.255 ± 0.018
15,CGAGTGTC,0.294 ± 0.018
16,CTACAGAA,0.0244 ± 0.029
17,GATGTCAC,0.304 ± 0.0034
18,AGACACCC,0.259 ± 0.023
19,TTGGGAAA,-0.102 ± 0.057
20,GCTTGTCA,0.0851 ± 0.047
21,AATACTTG,-0.0724 ± 0.093
22,CTCAAATA,-0.321 ± 0.072
23,CCGGTGTA,0.0868 ± 0.027

row,Sequence,PBM E-score of 8-mer
1,GGTTCACA,0.372 ± 0.0038
2,CGCGAACG,0.375 ± 0.017
3,CTGTTGAA,-0.0551 ± 0.1
4,CTTACACC,0.395 ± 0.013
5,AGAAAGCC,-0.195 ± 0.021
6,CACCCCCG,0.216 ± 0.014
7,AGAGGTTC,-0.124 ± 0.022
8,GAGCGCGA,0.291 ± 0.019
9,AGATGCCA,-0.00611 ± 0.051
10,ATGGCACA,0.103 ± 0.0048
11,TAGTGCAA,0.267 ± 0.055
12,AACACACC,0.3 ± 0.019
13,ACGCACCA,0.0123 ± 0.072
14,GTGCGATA,0.4351 ± 0.0025
15,CTTCTGGC,-0.0431 ± 0.0062
16,CCTAACAG,0.128 ± 0.033
17,TACCTCCA,-0.00358 ± 0.099
18,GGAGGCTA,-0.209 ± 0.016
19,CTGGTGAC,0.221 ± 0.045
20,AGCACCAC,0.115 ± 0.054

# — the supplement of paper PMC4166925
